The whole screen tested about 31,000 sequences, of which about 1,400 (4.5%) were called active. This is one part of a sample in which actives are shown more often than they occur.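 The calls were made as follows: active = median seed-adjusted z-score above 1 or below -1; inactive = the rest.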

This assay in a line: Novel Modifiers of Survival Motor Neuron (SMN) Protein: Gene Identification via Genome-wide siRNA Screen.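 Also: luminescence tracks full-length SMN protein made from the SMN2 reporter.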 The following applies: HEK293T SMN2-luciferase reporter, siRNA knockdown, 72 h; actives lie on both sides. In short, it runs like this: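 HEK293T cells stably carrying an SMN2 promoter/splicing cassette–luciferase reporter were reverse-transfected with 1 pmol siRNA per well (druggable-genome library, 3 siRNAs per gene) and grown 72 h at 37 °C. Luminescence, normalized to negative-control siRNA and log10-transformed, was scored as MAD.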
In general terms: Reporter assays use an easily measured gene product as a stand-in for the process of interest.
On to GGGCAGAUGACACCUUUGATT against TCEB2, for which the median seed-adjusted z-score was 1.28 (active).
Regarding AAACAAAACUUGCACUUUATT against RASD1, the median seed-adjusted z-score is 0.674 (inactive).
For GACUGAAUGUUUAUACAGUTT against OSBPL1A, the median seed-adjusted z-score was 0.0845 (inactive).
Then CAUCGAAUCCUUACCCGAATT against AASDHPPT, with 0.64 (inactive).
With GUCUGUAGUUCACCCGUUATT against USP9Y, the median seed-adjusted z-score is 0.012 (inactive).
The result for GCAUCGAGAUCCACGAAGATT against PITPNM3 reads -0.0378 (inactive); that for ACCCAGAUAUGGAUCUGCATT against TTLL10, 0.211 (inactive); that for CCUUCUGUAGGAUGCAUUUTT against LY6G5B, -1.29 (active).
Then AGGACCAAAUGUCAAUUUATT against IL1RN, with 0.283 (inactive).
Then CGUACAUCCAGUGACCCUATT against MTMR4, with -0.735 (inactive); and GCAAUGAGAUGAACACCGATT against NPEPL1, with 1.12 (active).
In the case of GCAUCCUGUUUGUAAAUGATT against DLG4, the median seed-adjusted z-score is -0.498 (inactive).
On to GGAGCGAGCUGGUGCAUAATT against SH3BP5, for which the median seed-adjusted z-score was -0.707 (inactive).
The result for GAGAGUAAAUAUGCGAAUATT against ATP8B1 reads 0.357 (inactive).
Then GCAAGUGAAUAUGCGGAUATT against SNRPE, with -2.77 (active); and CCGUGUCUUCAGGAACGAATT against CYB561, with 0 (inactive); and GAGCGAAGGUCAUAAUACATT against MORC4, with 0.13 (inactive).
Turning to GAAUAACUGCUGCUUGUAATT against TTRAP, the median seed-adjusted z-score was -0.33 (inactive).
Turning to CCAUAGAAUUCAAAAUCCUTT against BCL2L14, the median seed-adjusted z-score is -0.859 (inactive).
Then GGCUCAUUUUCGCCCUGUATT against CHP2, with 0.364 (inactive); and GUCUUUAAUGCGCACUAUATT against FEZF1, with 0.155 (inactive).
The result for CCUCGUCCGUAGUCUCCUUTT against ADRB1 reads 1.06 (active); that for GCAGUUUCGAAAUCAACGATT against TEX14, -0.107 (inactive).
Then GGGACAUUUCCAAAUGGAATT against ARL6IP5, with -0.202 (inactive); and GAAUGUCCCUUUAACUGCATT against NFXL1, with 0.118 (inactive); and GGGUUAGUGGAGACCUUUATT against ATPAF1, with 0.393 (inactive).
Take GAACGGGUAUGUGGAGAUATT against INHBA: the median seed-adjusted z-score is 0.361 (inactive).
As to CAGCUAUACAGGAAUUAUUTT against SLC25A16, the median seed-adjusted z-score was 0.0479 (inactive).
The result for CAGUGUGGCUGACAACUUATT against SERTAD1 reads 0.376 (inactive).
Take CAUUCGCAUUCAGUCCAUATT against FRAP1: the median seed-adjusted z-score is -1.02 (active).
The result for GGAAGAACCAGAGUGUGAATT against C1RL reads -0.148 (inactive).
Then GAUGAUAGCCAAACCCUCATT against ZNF626, with 0.185 (inactive); and GCAUUGAAACGAAUGGGAATT against UBA5, with -0.105 (inactive).
AAUUCCUCUUCAACAUGUATT against HOXD9: the median seed-adjusted z-score is -0.123 (inactive).
The result for GGCUUUUUAGAUUUCGAAATT against TIGD7 reads -0.116 (inactive); that for CUCCCAUGAUGGCAUCUUATT against HSPB2, 0.247 (inactive); that for CCUGAACAUUGGACCCUGUTT against CPSF1, 3.29 (active).
Then GGUCCAUGGUGGAAGACGATT against MAL, with 0.0733 (inactive); and GCAUCGAAUUUGCAGAACATT against PNN, with 1.29 (active); and GCUAAGUACAAAUCAUUCATT against FCN1, with 0.346 (inactive).
In the case of CCACUUUACCCACUACCCATT against ISX, the median seed-adjusted z-score was 1.99 (active).
With GGAUGCGUUUUCUGACAAATT against GPR149, the median seed-adjusted z-score is -0.186 (inactive).
Then GGAUAUUGCGUUUGGAACATT against TDP1, with -0.352 (inactive); and GCACUUAUGCUGAUGAAGATT against ZNF398, with 0.119 (inactive).
Then GCUGUUACCUCGACGAGUATT against TSC2, with 1.11 (active).
Regarding CGUUCGCACAUUCCUUAUATT against KIF6, the median seed-adjusted z-score is -0.0396 (inactive).
The result for CGAUGACUCAGAAAAGCGATT against ARHGEF10 reads 0.22 (inactive).
With GAACUGUGCUGAUGUGAAATT against PATE1, the median seed-adjusted z-score was 1.21 (active).
The result for GGAUUUGAGGGAAAACGCATT against FMO2 reads -0.265 (inactive); that for GGAAAAACCUUCUACCUGATT against ZNF12, -0.144 (inactive); that for GAGUUUCGCCUGCUACAGATT against CELSR3, 0 (inactive).
The result for GUAUAUAAACAGACAAUGATT against DNAJC8 reads -1.62 (active).
In the case of CACUGUCCUUGGGUGAAUATT against ZDHHC20, the median seed-adjusted z-score is -0.936 (inactive).
The result for GGCGAAGUGUCCGACAGAATT against ZNF747 reads 0.379 (inactive); that for GGAGAUCCGUGAUGUAACATT against RUVBL2, -0.0764 (inactive).
As for GGGCUGCAAGUGGAAUUCATT against NR1H3, the median seed-adjusted z-score is 0.426 (inactive).
The result for GGAGAGACUUUUUACAACUTT against CACNG6 reads -0.0499 (inactive).
As to AGAAAGGUUUUACUACAAUTT against POLR2C, the median seed-adjusted z-score is -2.95 (active).
The result for CGUAAAACCCAUCAAGUUUTT against B3GALNT1 reads 0.128 (inactive); that for GGAACCUGGAGAUAUCAUUTT against FUT8, 0.464 (inactive); that for GGUUGUUAGUGGAUCAUCATT against FBXW11, 0.206 (inactive).
The result for GAAUCUGUCAGGAAUGACATT against RARB reads 0.409 (inactive).
The result for CAUUGGACAGUAUUACAAATT against UBE2U reads -0.0545 (inactive); that for GCAUCGGGAAUAAAAUUUATT against LSM2, -1.48 (active).
In the case of GUGUCAGAGUUUAUAUCAATT against PDE4D, the median seed-adjusted z-score was 0 (inactive).
Then GUCACAAGAUGGUCAAAAATT against CTNND2, with -0.0491 (inactive); and UGGAAUAAGUGGGCUCUGATT against ADM, with 0.65 (inactive); and GGCUAGUAGCUGAACUUCATT against DIMT1L, with 0.0156 (inactive).
In the case of CACGAGCUAAAGUAAAAUATT against EGLN1, the median seed-adjusted z-score was 2.05 (active).
Then ACUGAAAGCUGAUUAAUUATT against KLK2, with 0.0716 (inactive).

For the origin of these results see PubChem BioAssay AID1347426 (Functional Genomics Laboratory (NCATS/FGL), 2020).
